Assay outcomes (PubChem)
Compounds with a hit are over-represented: about 5% of the library has one in this group of screens.
HCMV antiviral: inhibitors of human cytomegalovirus; HFF cells, HCMV-luciferase reporter, 72 h; hits give low values; activity change, negative = inhibition, % at 57.5 µM; 4.5% of 410,000 active; AID 1259415; in the data active = activity change below about -60%; inconclusive = no clear call, values can overlap the other calls; inactive = above about -39%
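Luciferase read-out from HCMV-luciferase-infected HFFs (MOI 1 PFU/cell) 72 h post infection at 37C; compounds added after 16 h cell attachment; activity normalized between buffer-only basal and Salinomycin (10uM) inhibitor controls.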
Vaccinia Venus: inhibitors of vaccinia virus (Venus reporter); Vaccinia virus Venus reporter expression, fluorescence; Potency, µM (series often up to 36.5 µM), for the others: at the top dose activity change, negative = inhibition, most hits filed as inhibitors; 0.46% of 330,000 active; AID 720580; calls by dose curve; tested in A549 cells; also: potency is read from the fitted curve at half-maximal effect; nearly all actives have a fitted effect of over 30% in size
Tb PYK inh: inhibitors of Trypanosoma brucei pyruvate kinase; Q57TT1; TbPYK enzyme, Kinase-Glo Plus ATP luminescence, 45 min; Potency, µM (titrated, usually from 76.8 µM), without a hit: top-dose activity, negative = inhibition, most hits filed as inhibitors; 0.12% of 410,000 active; AID 624173; also: potency is read from the fitted curve at half-maximal effect; nearly all actives have a fitted effect of over 50% in size
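Luminescent Kinase-Glo Plus end-point after 45 min room-temperature reaction of T. brucei pyruvate kinase started with 130 uM ADP (final). Buffer TEA 50 mM pH 7.2 with KCl, MgCl2, BSA, Tween-20; titration-based qHTS with fitted concentration-effect curves.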
LmPK inhibitor: blocks Leishmania mexicana pyruvate kinase activity; 0.37% of 290,000 active; AID 1721; Potency, µM (highest dose often 57.5 µM), inactives show at the top dose activity change, negative = inhibition, actives largely listed as inhibitors; Q27686; purified LmPK, Kinase-Glo ATP luminescence, 1 h; also: potency is read from the fitted curve at half-maximal effect
Target sequence (Q27686 whole entry, looked up): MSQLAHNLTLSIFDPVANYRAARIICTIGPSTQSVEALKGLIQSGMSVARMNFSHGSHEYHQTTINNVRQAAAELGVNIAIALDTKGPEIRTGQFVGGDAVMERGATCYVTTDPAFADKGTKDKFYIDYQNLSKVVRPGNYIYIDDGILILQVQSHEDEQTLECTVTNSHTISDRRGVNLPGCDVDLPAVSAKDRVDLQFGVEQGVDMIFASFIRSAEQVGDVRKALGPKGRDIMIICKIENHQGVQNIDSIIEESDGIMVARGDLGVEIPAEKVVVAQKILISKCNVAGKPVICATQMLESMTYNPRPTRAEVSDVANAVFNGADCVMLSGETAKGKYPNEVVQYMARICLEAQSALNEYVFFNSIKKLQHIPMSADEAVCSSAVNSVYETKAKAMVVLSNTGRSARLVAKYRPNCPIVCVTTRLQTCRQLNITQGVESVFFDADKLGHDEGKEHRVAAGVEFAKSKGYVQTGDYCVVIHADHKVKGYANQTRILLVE
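Purified LmPK (0.1 nM) with 0.5 mM PEP and 0.1 mM ADP in imidazole buffer pH 7.2 with MgCl2/KCl, 1 h at room temperature. ATP formed was read by luciferase luminescence and normalized to no-enzyme and uninhibited controls.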
VACV mCherry inh: vaccinia inhibition (mCherry reporter) | Vaccinia virus mCherry reporter infection, fluorescence | Potency, µM (titrated, usually from 36.5 µM), for the others: at the top dose activity change, negative = inhibition, actives largely listed as inhibitors | 0.63% of 310,000 active | AID 720579; calls by dose curve; tested in A549 cells; also: potency is read from the fitted curve at half-maximal effect; nearly all actives have a fitted effect of over 35% in size
Numbers without * were called inactive; i = inactive; ? = inconclusive; · = no result given; ! = a repeat was not active; [ ] = dose if it differs, or a comment. Unless noted, calls follow the shape of the dose curve; as a rule, active = well fitted curve in the direction sought with a large enough effect; inconclusive = small, poorly fitted or top-dose-only effect, or another doubt; inactive = no such curve, though single readings can be large; an effect the other way counts as inactive or inconclusive. % is scaled to controls: 0 for no effect and ±100 for the full control effect.

SMILES	HCMV antiviral	Vaccinia Venus	Tb PYK inh	LmPK inhibitor	VACV mCherry inh
Cc1ccc(Cl)cc1N1CCN(C(=O)c2cc3c(=O)[nH]c4ccccc4c3n2C)CC1	-94.9*	-13.6%	13.8%	4.5%	?
CCOc1ccccc1C(=O)NCC(=O)OCC(=O)N1CCCC1	-20.9	-4.2%	-5.9%	·	i
CCCCOc1ccc(-n2nc(C)cc2C)nn1	-82.4*	-23.0%	2.3%	-10.0%	·
CC(=O)c1oc2ccccc2c1NC(=O)COC(=O)c1ccc(-n2nc(C)cc2C)cc1	11.8	4.8%	0.4%	0.9%	-0.5%
COc1ccc(NC(=O)N2CC3(CCN(S(=O)(=O)c4ccccc4)CC3)C2)cc1	·	·	6.9%	·	·
O=C(N/N=C/c1cccc(Oc2ccccc2)c1)c1ccccc1Br	-90.8*	-13.0%	-7.1%	8.1%	i
O=S(Cc1ccc(Br)cc1)Cc1nnc(SCc2ccc(Br)cc2)n1-c1ccccc1 (stereo not given)	-80.1*	?	-8.6%	0.9%	?
CCN(CC)C(=O)c1sc2nc(-c3cccs3)cc(-c3ccc(Cl)cc3)c2c1N	-33.3	-0.1%	-16.3%	-1.4%	-9.0%
CC12CCC(C(=O)N/N=C/c3ccc(O)cc3O)(OC1=O)C2(C)C (stereo not given)	42.3	-26.7%	-14.9%	-6.7%	14.1µM*
Nc1ccc(S(=O)(=O)Nc2nccc(/C=C/c3ccc(Cl)cc3)n2)cc1	-7.3	-2.5%	21.8%	-4.8%	-14.6%
CCOC(=O)Cn1c2c(c(=N)c3ccccc31)CCC2	5.2	-8.5%	-0.6%	-1.8%	·
O=C1C(=Cc2cccs2)C(=O)c2ccccc21	-19.0	-9.7%	-19.3%	14.1µM*	i
CCOc1ccc(N2CC(C(=O)Nc3ccccc3OC)CC2=O)cc1 (stereo not given)	5.4	-3.0%	-8.9%	2.8%	-7.2%
Cc1c(Cl)cccc1NC(=O)CCC(=O)N/N=C/c1ccc[nH]1	-99.6*	?	2.9%	2.5%	?
COc1ccc(-n2c(=S)[nH]c3ccccc3c2=S)cc1	-64.2*	·	0.5%	2.3%	·
COc1ccccc1CNc1nc(NCc2cccs2)nc2ccsc12	?	-15.1%	1.1%	·	-22.8%
CC(C)(C)C(=O)Nc1nnc(SCC(=O)NCc2cccs2)s1	35.4	·	-1.7%	-2.7%	·
NC(=O)C1CCN(c2ccc(C(F)(F)F)cn2)CC1	19.7	-9.5%	0.7%	-1.7%	-11.3%
O=c1c2ccccc2nc(/C=C/c2ccc([N+](=O)[O-])o2)n1CCCO	-107.6*	?	-9.6%	1.8%	?
CN1/C(=C/c2cccc[n+]2C)Sc2ccccc21	-96.5*	·	-9.9%	-0.2%	·
CS(=O)(=O)N1CCC(C(=O)Nc2ccc(C(N)=O)cc2)CC1	-19.8	·	-6.1%	2.0%	·
O=C(O)CCC(=O)N1N=C(c2cccs2)CC1c1cccc([N+](=O)[O-])c1 (stereo not given)	-0.4	1.2%	8.0%	7.0%	-1.1%
Clc1ccc(-c2c[n+](Cc3ccc(Br)cc3)c3n2CCCCC3)cc1	-68.4*	-8.2%	-4.7%	-1.2%	-14.3%
CC(=O)c1cccc(-c2ccnc3c2CC(C(=O)NCc2ccccc2)O3)c1 (stereo not given)	-86.5*	?	7.3%	·	?
CCc1sc(NC(=O)C(C)C)nc1-c1ccccc1	-78.0*	-0.8%	-11.2%	3.2%	i
SMILES	HCMV antiviral	Vaccinia Venus	Tb PYK inh	LmPK inhibitor	VACV mCherry inh
CCOc1ccc2nc(N(CCCN(C)C)C(=O)c3ccc4c(c3)CCCC4)sc2c1	-39.6	·	0.5%	7.1%	·
Cc1ccc(OCC(=O)Nc2cc(C(=O)O)cc(C(=O)O)c2)cc1C	-64.5*	5.3%	?	-0.3%	4.6%
O=C(C1CC1)N1CCC(c2nc(-c3ccc(S(=O)(=O)N4CCCC4)cc3)no2)CC1	8.6	-7.1%	3.3%	-0.2%	i
Cc1cc(NC(=O)CSc2ccnc(=O)[nH]2)no1	-30.8	-6.3%	-8.9%	·	-12.3%
Cc1[nH]c(=O)[nH]c(=S)c1C(=O)Nc1ccc(Cl)c(Cl)c1	10.0	·	-16.6%	·	·
CC(=O)N1CCN(c2ccc(NCc3ccc(F)cc3)cc2)CC1	-39.5	2.1%	-20.4%	-8.4%	-4.4%
CCOC(=O)N1CCN(c2ccc(C(F)(F)F)cn2)CC1	-17.0	-14.7%	-5.9%	1.3%	-13.2%
COc1ccc(C2/C=C\CN(C(=O)c3ccccc3)[C@H](Cc3ccccc3)C(=O)N2Cc2ccc(F)cc2)cc1 (stereo not given in full)	-63.3*	?	-8.1%	-1.5%	-25.4%
O=C(NCCCn1ccnc1)Nc1ccc(Cl)c(Cl)c1	-106.5*	·	·	1.2%	·
CC(NC(=O)COC(=O)C1CSC2(C)CCC(=O)N12)C12CC3CC(CC(C3)C1)C2 (stereo not given)	44.3	-14.9%	1.3%	23.3%	-5.5%
Fc1cccc(CNc2ncnc3ccc(-c4ccc5c(c4)OCO5)cc23)c1	-92.1*	·	-5.1%	·	·
COC(=O)c1ccc2c(=O)[nH]c(COC(=O)c3cccc(S(=O)(=O)N4CCOCC4)c3)nc2c1	3.0	-2.3%	-4.0%	·	-19.7%
O=C1/C(=C/c2ccc([N+](=O)[O-])cc2)C=C(c2ccccc2)N1c1ccc(O)cc1	-82.8*	·	-15.1%	-12.9%	·
Cc1sc2ncnc(NCc3cccs3)c2c1C	-91.9*	·	6.3%	-0.7%	·
CC(OC(=O)Cc1c[nH]c2ccccc12)C(=O)c1ccccc1 (stereo not given)	20.8	·	2.6%	·	·
CN(c1cccc(Cl)c1)S(=O)(=O)c1cccc(C(=O)NN2CCOCC2)c1	0.0	·	0.8%	·	·
NNC(=O)c1cn2ccccc2n1	-14.1	·	0.5%	0.7%	·
Cn1c(=O)[nH]c(=O)c2c1nc(Br)n2C/C=N/NC(N)=S	-32.7	·	·	-2.5%	·
COCCNC(=O)C1CCCN(C(=O)c2ccnc(Cl)c2)CC1 (stereo not given)	-68.5*	-0.4%	-10.7%	·	i
CN(c1ccc(F)cc1)S(=O)(=O)c1ccc(Cl)c(C(=O)Nc2ccncc2)c1	-65.3*	-10.6%	3.6%	·	-16.3%
O=S(=O)(Nc1cccc(-c2ccc(N3CCCCCC3)nn2)c1)c1ccccc1Cl	-75.7*	·	0.1%	-6.2%	·
O=C(CCCn1c(=O)[nH]c2ccsc2c1=O)NC1CCCCC1	24.9	-8.7%	1.7%	4.9%	-11.8%
Cc1ccc(NC2Sc3ccccc3NC2=O)cc1 (stereo not given)	42.3	-13.5%	14.1µM*	-9.3%	-20.6%
